{"source": "PubChem BioAssay", "target": "Pantothenate synthetase (Mycobacterium tuberculosis (strain ATCC 25618 / H37Rv)) (UniProt P9WIL5)", "sequence (P9WIL5 whole entry, looked up)": "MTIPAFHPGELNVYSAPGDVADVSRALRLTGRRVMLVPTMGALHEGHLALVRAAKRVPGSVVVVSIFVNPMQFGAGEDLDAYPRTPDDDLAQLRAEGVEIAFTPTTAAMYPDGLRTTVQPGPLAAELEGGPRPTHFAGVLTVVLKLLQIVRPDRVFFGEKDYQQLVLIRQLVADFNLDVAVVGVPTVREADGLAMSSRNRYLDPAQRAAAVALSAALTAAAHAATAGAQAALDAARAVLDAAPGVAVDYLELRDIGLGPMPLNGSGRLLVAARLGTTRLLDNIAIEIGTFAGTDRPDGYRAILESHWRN", "assay": "Coupled enzyme confirmation of inhibitors against recombinant Mtb PanC (AID 375);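 further: 0% = full reaction with vehicle and 100% = no enzyme background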", "conditions": "coupled enzyme assay; at 10 µM, active compounds read high", "note": "Unmarked numbers belong to inactive results. How the calls were made is not given here."}
{"smiles": "Cc1cc2ncn(N)c2cc1C", "values": [{"measurement": "inhibition", "result": 9, "unit": "%"}]}
{"smiles": "CCCN(CCC)C(=O)CSc1nc2ccccc2c(=O)n1C1CCCC1", "values": [{"measurement": "inhibition", "result": 7, "unit": "%"}]}
{"smiles": "CC1(C)CC(=O)C(C=NCCc2ccc(S(N)(=O)=O)cc2)=C(O)C1", "values": [{"measurement": "inhibition", "result": 0, "unit": "%"}]}
{"smiles": "Cc1ccc(Nc2nc(N)nc(CN3CCN(Cc4ccc5c(c4)OCO5)CC3)n2)cc1", "values": [{"measurement": "inhibition", "result": 0, "unit": "%"}]}
{"smiles": "CCOC(=O)n1c(SCC(=O)N(CC)CC)nc2ccccc21", "values": [{"measurement": "inhibition", "result": 0, "unit": "%"}]}
{"smiles": "O=C(CSCc1cnn(-c2ccccc2)c1-n1cccc1)NCC1CCCO1", "note": "(configuration not stated)", "values": [{"measurement": "inhibition", "result": 4, "unit": "%"}]}
{"smiles": "O=C(CNC1CCCCCC1)Nc1ccc(S(=O)(=O)NC2CC2)cc1", "values": [{"measurement": "inhibition", "result": 2, "unit": "%"}]}
{"smiles": "COc1ccc(C2=NOC(C(=O)NCCCN3CCOCC3)C2)cc1", "note": "(configuration not stated)", "values": [{"measurement": "inhibition", "result": 5, "unit": "%"}]}
{"smiles": "CCc1ccccc1OCCCCN1CCCC1", "values": [{"measurement": "inhibition", "result": 0, "unit": "%"}]}
{"smiles": "Cn1cc(C(=O)NC2CCCCCCC2)c(=O)c2cc(S(=O)(=O)N3CCCC3)ccc21", "values": [{"measurement": "inhibition", "result": 0, "unit": "%"}]}
{"smiles": "CC(=O)OCCNc1cc(N2CCN(C)CC2)c2noc3c2c1C(=O)c1ccccc1-3", "values": [{"measurement": "inhibition", "result": 0, "unit": "%"}]}
{"smiles": "CCC(C)(C)n1nnnc1C(c1ccc(OC)c(OC)c1)N1CCN(c2ccccc2)CC1", "note": "(configuration not stated)", "values": [{"measurement": "inhibition", "result": 0, "unit": "%"}]}
{"smiles": "CCCc1cc(C(=O)Nc2ccccc2SC)no1", "values": [{"measurement": "inhibition", "result": 0, "unit": "%"}]}
{"smiles": "Cc1cccc(Nc2ncc3c(n2)CC(c2ccco2)CC3=O)c1", "note": "(configuration not stated)", "values": [{"measurement": "inhibition", "result": 1, "unit": "%"}]}
{"smiles": "CNC(=O)CSc1nc2c(c(=O)n(C)c(=O)n2C)n1Cc1ccc(C)cc1", "values": [{"measurement": "inhibition", "result": 0, "unit": "%"}]}
{"smiles": "O=C(CN1C(=O)C2C3C=CC(C3)C2C1=O)NCc1ccc2c(c1)OCO2", "note": "(configuration not stated)", "values": [{"measurement": "inhibition", "result": 0, "unit": "%"}]}
{"smiles": "Cc1ccc(-c2noc(CCC(=O)N3CCN(c4cccc(C(F)(F)F)c4)CC3)n2)cc1", "values": [{"measurement": "inhibition", "result": 0, "unit": "%"}]}
